According to PubChem BioAssay (NCATS):
Records with an inconclusive call do not appear. Calls of active or inactive are those of the source. Calls come from the whole dose curve; as a rule, active = well fitted inhibition curve with a large enough effect; inconclusive = small, poorly fitted or top-dose-only effect; inactive = flat fitted curve, though single readings scatter.

Legend:
[1] = biological target: Glutathione peroxidase 1 (Homo sapiens) (UniProt P07203); assay: Primary qHTS Assay for Inhibitors of Recombinant Selenoprotein Glutathione Peroxidase 1 (GPX1) (AID 1845191); note: nearly all actives have a fitted effect of over 65% in size; for activity, negative = inhibition: % is set by controls: 0 for no effect and ±100 for the full control effect
Sequence of Glutathione peroxidase 1 (Homo sapiens) (P07203 whole entry, looked up): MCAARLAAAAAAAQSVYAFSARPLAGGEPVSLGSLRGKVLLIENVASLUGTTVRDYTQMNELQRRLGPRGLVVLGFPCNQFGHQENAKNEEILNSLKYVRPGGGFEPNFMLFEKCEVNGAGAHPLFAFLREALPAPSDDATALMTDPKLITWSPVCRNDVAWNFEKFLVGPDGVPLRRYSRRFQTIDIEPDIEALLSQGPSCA
Method in brief: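 10 nM GPX1 + cpd, 30 min RT; start w/ 1 mM GSH, 0.5 mM cumene hydroperoxide, 0.5 mM NADPH, 100 nM GR, 0.01% BSA; buffer 50 mM Tris-HCl pH 7.5, 2 mM EDTA, 150 mM NaCl; Fl 340/450, 0 & 15 min.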

[2] = biological target: Phospholipid hydroperoxide glutathione peroxidase GPX4 (Homo sapiens) (UniProt P36969); assay: Primary qHTS Assay for Inhibitors of Recombinant Selenoprotein Glutathione Peroxidase 4 (GPX4) (AID 1845192); note: nearly all actives have a fitted effect of over 65% in size; for activity change, negative = inhibition: series mostly up to about 50 µM; % is set by controls: 0 for no effect and ±100 for the full control effect
Sequence of Phospholipid hydroperoxide glutathione peroxidase GPX4 (Homo sapiens) (P36969 whole entry, looked up): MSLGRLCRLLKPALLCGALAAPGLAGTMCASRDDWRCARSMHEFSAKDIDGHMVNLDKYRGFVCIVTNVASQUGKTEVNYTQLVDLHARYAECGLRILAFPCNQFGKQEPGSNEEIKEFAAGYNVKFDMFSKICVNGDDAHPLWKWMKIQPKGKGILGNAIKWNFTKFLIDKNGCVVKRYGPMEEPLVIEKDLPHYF
Method in brief: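 NADPH consumption, followed by fluorescence at 340/450 nm between 0 and 15 min, reports GPX4 activity via coupled glutathione reductase (100 nM). Enzyme 200 nM was pre-exposed to compound 30 min; 0.5 mM cumene hydroperoxide and 1 mM GSH served as substrates.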

[3] = biological target: Luciferin 4-monooxygenase (Photinus pyralis) (UniProt P08659); assay: Primary firefly luciferase (FLuc) qHTS assay for identification of artifact compounds. (AID 1845220); note: nearly all actives have a fitted effect of over 60% in size;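 for activity change, negative = inhibition: series mostly up to about 54 µM; plate controls were DMSO vehicle for no effect and no enzyme for full effect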
Method in brief: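 Compounds sat 15 min at room temperature with 10 uM luciferin and 10 uM ATP (pH 7.6 Tris acetate). Firefly luciferase (10 nM final) was then added, and luminescence was read 5 min later. Data normalized to no-enzyme and DMSO controls were Hill-fitted.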

C[C@@]12C[C@]3(O)O[C@H](O1)[C@]1(COC(=O)c4ccccc4)[C@H]3C[C@@]12O[C@@H]1O[C@H](COC(=O)c2ccccc2)[C@@H](O)[C@H](O)[C@H]1O
inactive: Potency [1] | Potency [2] | Potency [3]

CC1(C)C(O)CCC2(C)C1C(O)C=C1COC(=O)C12O (centres undefined)
inactive: Potency [1] | Potency [2] | Potency [3]

CNC(=O)c1ccc(Nc2ncc(C(F)(F)F)c(NCc3nccnc3N(C)S(C)(=O)=O)n2)cc1
inactive: Potency [1] | Potency [2] | Potency [3]

C[C@@H]1O[C@@H](O[C@H]2[C@H](O[C@H]3[C@H](O[C@H]4CC[C@@]5(C=O)C(CC[C@]6(C)C5CC=C5C7CC(C)(C)C[C@@H](O)[C@]7(C)CC[C@]56C)C4(C)C)O[C@H](C(=O)O)[C@@H](O)[C@@H]3O)OC[C@@H](O)[C@@H]2O)[C@H](O)[C@H](O)[C@H]1O (some centres undefined)
inactive: Potency [1] | Potency [2] | activity change, negative = inhibition [3] 0.64% [at 11.6 µM]

C=C1[C@@H]2[C@H]3OC(=O)C(=C)[C@@H]3CC[C@@](C)(O)[C@@H]2C[C@@H]1O[C@@H]1O[C@H](CO)[C@@H](O)[C@H](O)[C@H]1O
inactive: Potency [1] | Potency [2] | Potency [3]

CC(C)=CCc1ccc(Oc2c(O)cc(C)cc2CO)c(C(=O)O)c1O
inactive: Potency [1] | Potency [2] | Potency [3]

CCN[C@@H]1C[C@H](N)[C@@H](O[C@H]2OC(CN)=CC[C@H]2N)[C@H](O)[C@H]1O[C@H]1OC[C@](C)(O)[C@H](NC)[C@H]1O
inactive: Potency [1] | Potency [2] | Potency [3]

CC(=O)OC[C@@]12[C@@H](OC(C)=O)C[C@@H](C)[C@](C)([C@@H]3C[C@H]4C=CO[C@H]4O3)[C@H]1CCC[C@]21CO1
inactive: Potency [1] | Potency [2] | Potency [3]

CC1CCC2(NC1)OC1C(=O)C3C4CCC5CC(O[C@@H]6O[C@H](CO)[C@@H](O)[C@H](O)[C@H]6O[C@@H]6O[C@@H](C)[C@H](O)[C@@H](O)[C@H]6O)CCC5(C)C4CCC3(C)C1C2C (some centres undefined)
inactive: Potency [1] | Potency [2] | Potency [3]

O=C(O[C@H]1[C@@H]2C[C@@H]3OC[C@@](O)([C@H]2[C@H](O[C@@H]2O[C@H](CO)[C@@H](O)[C@H](O)[C@H]2O)O3)[C@@H]1O)c1ccccc1
inactive: Potency [1] | Potency [2] | Potency [3]

CC(C(=O)O)C1CCC2(C)C3C(=O)C=C4C(CCC(=O)C4(C)C)C3(C)CCC12C (centres undefined)
inactive: Potency [1] | Potency [2] | Potency [3]

COc1ccccc1[C@@H]1C2=C(CC(C)(C)CC2=O)Nc2n[nH]c(C(F)(F)F)c21
inactive: Potency [1] | Potency [2] | Potency [3]

CC1(C)CCCC2(C)C1C(O)C=C(CO)C2(O)C(=O)O (centres undefined)
inactive: Potency [1] | Potency [2] | Potency [3]

COc1ccc(C)c2sc(NC(=O)c3ccncc3)nc12
inactive: Potency [1] | Potency [2] | Potency [3]

COC12CC3C(C(C)C1=CC(=O)O2)C(O)C(OC(C)=O)C1C(C)(C)C(OC(C)=O)CCC31C (centres undefined)
inactive: Potency [1] | Potency [2] | Potency [3]

CC1(C)CC2C3=CCC4C5(C)CCC(OC6OC(CO)C(O)C(OC7OC(CO)C(O)C(OC8OC(CO)C(O)C(OC9OC(COC%10OC(CO)C(O)C(O)C%10O)C(O)C(O)C9O)C8O)C7O)C6O)C(C)(C)C5CCC4(C)C3(C)CCC2(C(=O)O)CC1O (centres undefined)
inactive: activity, negative = inhibition [1] -11.7% [at 9.52 µM] | outcome [2] inactive [at 9.73 µM] | activity change, negative = inhibition [3] -5.47% [at 11.6 µM]

O=C(/C=C/c1ccc(O)cc1)OC[C@H]1O[C@@H](OC(=O)/C=C/c2ccccc2)[C@H](O)[C@@H](O)[C@@H]1O
inactive: Potency [1] | Potency [2] | Potency [3]

COc1cc(/C=C/C(=O)OC2CC(C)=C(C(=O)O)/C2=C/CO[C@@H]2O[C@H](CO)[C@@H](O)[C@H](O)[C@H]2O)ccc1O (some centres undefined)
inactive: Potency [1] | Potency [2] | Potency [3]

CC(=O)OC1C(O)CC(O[C@@H]2O[C@H](CO)[C@@H](O)[C@H](O)[C@H]2O)C2CCC3C(=O)OC(c4ccoc4)CC3(C)C21 (some centres undefined)
inactive: Potency [1] | Potency [2] | Potency [3]

CN(NC(=O)CC(=O)NN(C)C(=S)c1ccccc1)C(=S)c1ccccc1
inactive: Potency [1] | Potency [2] | Potency [3]

NC(Cc1c[nH]c2ccccc12)C(=O)NC(CCC(=O)O)C(=O)O (centres undefined)
inactive: Potency [1] | Potency [2] | Potency [3]

CCn1nnnc1NCc1ccc(C(C)C)cc1
inactive: Potency [1] | Potency [2] | Potency [3]

C=C1CCC2C(C)(COC3OC(COC(=O)CC(=O)O)C(O)C(O)C3O)CCCC2(C)C1CCC1=CCOC1=O (centres undefined)
inactive: Potency [1] | Potency [2] | Potency [3]
